Experimental data published in ChEMBL document CHEMBL3988442, “University of Dundee, Small-Polar-MMV Screening Library” (2021).
Measured potencies and affinities stand elsewhere.

Each molecule was assayed against Protein translocase subunit SecA (Escherichia coli (strain K12)) (UniProt P10408) (assay: Assay to Identify E. coli SecA ATPase Inhibitors). Conditions: 30 µM.
Format: functional
Set-up: scale not given: direction of the effect not stated beside the values

Sequence of Protein translocase subunit SecA (Escherichia coli (strain K12)) (P10408 whole entry): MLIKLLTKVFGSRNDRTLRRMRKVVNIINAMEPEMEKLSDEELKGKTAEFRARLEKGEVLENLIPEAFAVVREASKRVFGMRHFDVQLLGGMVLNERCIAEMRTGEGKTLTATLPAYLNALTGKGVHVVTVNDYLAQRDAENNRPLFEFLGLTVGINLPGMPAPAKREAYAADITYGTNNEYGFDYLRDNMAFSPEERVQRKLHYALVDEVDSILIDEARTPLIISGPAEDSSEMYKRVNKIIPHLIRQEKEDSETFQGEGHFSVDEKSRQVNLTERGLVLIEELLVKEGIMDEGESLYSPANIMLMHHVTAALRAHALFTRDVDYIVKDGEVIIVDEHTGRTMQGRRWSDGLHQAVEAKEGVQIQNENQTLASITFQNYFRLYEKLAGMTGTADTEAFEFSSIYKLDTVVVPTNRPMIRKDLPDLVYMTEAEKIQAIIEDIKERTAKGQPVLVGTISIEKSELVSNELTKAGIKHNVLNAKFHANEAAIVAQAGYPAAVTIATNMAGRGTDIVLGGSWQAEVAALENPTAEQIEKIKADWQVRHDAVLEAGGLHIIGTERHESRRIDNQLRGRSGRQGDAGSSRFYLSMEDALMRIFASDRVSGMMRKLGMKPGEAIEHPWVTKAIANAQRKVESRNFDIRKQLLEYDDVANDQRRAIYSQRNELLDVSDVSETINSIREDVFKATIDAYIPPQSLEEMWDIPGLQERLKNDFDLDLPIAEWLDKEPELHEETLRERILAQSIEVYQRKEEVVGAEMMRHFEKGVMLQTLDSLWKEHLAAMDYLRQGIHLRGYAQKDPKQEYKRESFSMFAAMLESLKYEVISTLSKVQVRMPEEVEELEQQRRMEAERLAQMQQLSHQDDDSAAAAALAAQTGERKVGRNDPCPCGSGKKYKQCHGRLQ

In order of falling Percent Effect:
1. Cc1csc(C2CCCCN2C(=O)CN(C)C2CC2)n1 (stereo not drawn)  1.03%
2. CC(C)NC(=O)N1CCN(CC2CC2)CC2(CC(=O)N(C)C2)C1 (stereo not drawn)  0.576%
3. Cc1nn(C)c(C)c1C1CCCN1C(=O)CCCn1cccn1 (stereo not drawn)  0.0877%
4. CCN1CC2(CC1=O)CN(Cc1ccco1)CCN(C(=O)N(C)C)C2 (stereo not drawn)  -0.643%
5. CC(=O)c1cn(CCC(=O)N[C@H](C(=O)O)C(C)C)c2ccccc12  -1.16%
6. O=C(c1cscn1)N1CCC[C@]2(C[C@H](OCC3CC3)CO2)C1  -1.77%
7. Cc1ccc(C(=O)N2CC[C@@H]3[C@H]2CCC(=O)N3c2ccccc2)o1  -2.77%
8. CC(C)c1csc(C2CCCN(C(=O)c3ccc(=O)n(C)n3)C2)n1 (stereo not drawn)  -2.9%
9. COc1nc2c(cc1C(=O)N1C[C@H](N)C[C@H]1C(=O)NC(C)C)CCC2  -3.3%
10. CCOc1ncccc1C(=O)N1CCCCC1c1nccs1 (stereo not drawn)  -4.08%
11. O=C(c1cncc(N2CCC3(CCNCC3)CC2)n1)N1CCCC1  -4.3%
12. Cn1cc(CN2CC[C@@H]3[C@@H](CCC(=O)N3CCc3c[nH]cn3)C2)cn1  -4.59%
13. Cn1ncc2c(=O)[nH]c(CN3CCC(Cc4ccccc4)CC3)nc21  -4.67%
14. OC1CCN(Cc2c(C3CCCNC3)[nH]c3ncccc23)CC1 (stereo not drawn)  -5.49%
15. O=C(NCc1cnc2n1CCN(Cc1ccsc1)CC2)C1CCC1  -5.62%
16. Cn1cc(CN2CCCN(C(=O)c3ccc4c(c3)COC4)CC2)cn1  -5.64%
17. c1ccc(Cn2ccnc2CN2CCOC(Cn3cccn3)C2)cc1 (stereo not drawn)  -9.1%
18. Cc1ccc(C(CNCc2ccncc2)N2CCOCC2)s1 (stereo not drawn)  -9.26%
19. COCc1ncn2c1CN(C(=O)C1CC=CC1)CC2  -10.3%

What follows are molecules tested against T1, Ubiquitin-activating enzyme e1, putative (Leishmania donovani (strain BPK282A1)) (UniProt E9BSI1) (assay: Leishmania donovani Ubiquitin Activating Enzyme (LdE1)). Conditions: 30 µM.
T1 sequence (whole entry): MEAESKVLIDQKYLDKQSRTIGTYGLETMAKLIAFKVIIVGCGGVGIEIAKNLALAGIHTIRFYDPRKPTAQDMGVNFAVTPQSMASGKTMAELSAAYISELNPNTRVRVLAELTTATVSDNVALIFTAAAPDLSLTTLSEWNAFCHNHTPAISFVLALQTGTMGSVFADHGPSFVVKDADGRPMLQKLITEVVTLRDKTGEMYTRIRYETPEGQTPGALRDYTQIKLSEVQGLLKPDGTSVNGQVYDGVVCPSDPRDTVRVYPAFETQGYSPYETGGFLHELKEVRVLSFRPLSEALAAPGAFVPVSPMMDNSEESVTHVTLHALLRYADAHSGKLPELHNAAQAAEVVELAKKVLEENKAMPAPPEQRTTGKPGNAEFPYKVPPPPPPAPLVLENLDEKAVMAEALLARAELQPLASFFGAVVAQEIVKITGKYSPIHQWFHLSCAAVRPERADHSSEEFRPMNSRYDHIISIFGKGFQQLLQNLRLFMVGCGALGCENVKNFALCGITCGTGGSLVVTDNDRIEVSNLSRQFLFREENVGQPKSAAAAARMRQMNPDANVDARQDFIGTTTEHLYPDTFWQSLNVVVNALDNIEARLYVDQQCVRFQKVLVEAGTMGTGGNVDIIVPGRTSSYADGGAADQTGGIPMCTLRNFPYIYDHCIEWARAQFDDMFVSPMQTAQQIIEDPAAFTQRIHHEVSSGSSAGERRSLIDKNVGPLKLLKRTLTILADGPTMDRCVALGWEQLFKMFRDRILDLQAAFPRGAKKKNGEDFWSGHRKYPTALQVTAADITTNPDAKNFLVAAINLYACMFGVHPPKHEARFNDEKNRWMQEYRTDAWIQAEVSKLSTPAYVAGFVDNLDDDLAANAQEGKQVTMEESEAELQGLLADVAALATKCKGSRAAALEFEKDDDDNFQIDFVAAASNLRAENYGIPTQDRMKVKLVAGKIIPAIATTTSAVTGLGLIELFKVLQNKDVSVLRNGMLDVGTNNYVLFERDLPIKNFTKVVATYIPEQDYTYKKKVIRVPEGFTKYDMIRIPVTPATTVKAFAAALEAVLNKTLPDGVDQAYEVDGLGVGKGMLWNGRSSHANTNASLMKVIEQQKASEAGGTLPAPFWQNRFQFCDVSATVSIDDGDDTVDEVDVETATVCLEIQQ
Format: functional
Set-up: scale not given: direction of the effect not stated beside the values

In order of falling Percent Effect:
1. O=C(c1cncc(N2CCC3(CCNCC3)CC2)n1)N1CCCC1  18.7%
2. Cn1cc(CN2CCCN(C(=O)c3ccc4c(c3)COC4)CC2)cn1  18.4%
3. COc1nc2c(cc1C(=O)N1C[C@H](N)C[C@H]1C(=O)NC(C)C)CCC2  18.1%
4. c1ccc(CN2CCN(Cc3cscn3)CC2)cc1  15.6%
5. Cc1nc(C)n(C2CCCN(C(=O)c3cc(C(N)=O)cs3)C2)n1 (stereo not drawn)  13.9%
6. CC(C)c1csc(C2CCCN(C(=O)c3ccc(=O)n(C)n3)C2)n1 (stereo not drawn)  13.5%
7. CC(C)c1cc(NC(=O)c2ccc(NC3CC3)nc2)[nH]n1  13%
8. CCN1CC(C(=O)NCc2ccccc2-n2cccn2)CC1=O (stereo not drawn)  13%
9. OC1CCN(Cc2c(C3CCCNC3)[nH]c3ncccc23)CC1 (stereo not drawn)  12.2%
10. CC(=O)c1cn(CCC(=O)N[C@H](C(=O)O)C(C)C)c2ccccc12  12%
11. CC(C)CN1CCN(Cc2nc3ccccc3[nH]2)[C@H]2CS(=O)(=O)C[C@H]21  10.8%
12. COc1c(CNC2CCN(C(C)(C)C)CC2)c(C(C)C)nn1C  10.5%
13. Cn1ncc2c(=O)[nH]c(CN3CCC(Cc4ccccc4)CC3)nc21  10.5%
14. CS(=O)(=O)NC1CCN(C(=O)NCCc2ccccc2F)CC1  8.11%
15. C=Cc1ccc(C(=O)N2CCCC(Nc3ccc(OC)cc3)C2)cc1 (stereo not drawn)  8.11%
16. O=C(NCc1cnc2n1CCN(Cc1ccsc1)CC2)C1CCC1  8.11%
17. O=C1[C@@H]2CCN(Cc3ccncc3)C[C@@H]2OCCN1c1ccccc1  8%
18. Cn1ccc(CN2CCC(CCc3ccc(O)cc3)CC2)cc1=O  6.33%
19. O=C(CSc1nncs1)N1CCN(Cc2ccc(Cl)s2)CC1  5.48%
20. Cn1cc(CN2CC[C@@H]3[C@@H](CCC(=O)N3CCc3c[nH]cn3)C2)cn1  5.48%
21. Cc1cc(N2CCN(CCO)CC2)nc(-c2ccncc2)n1  5.26%
22. Cc1csc(N2CCCN(Cc3noc(C)n3)CC2)n1  3.8%
23. c1ccc(Cn2ccnc2CN2CCOC(Cn3cccn3)C2)cc1 (stereo not drawn)  3.8%
24. CCN1CC2(CC1=O)CN(Cc1ccco1)CCN(C(=O)N(C)C)C2 (stereo not drawn)  2.74%
25. COCc1ncn2c1CN(C(=O)C1CC=CC1)CC2  2.7%
26. CCOc1ncccc1C(=O)N1CCCCC1c1nccs1 (stereo not drawn)  2.7%
27. Cc1ccc(C(=O)N2CC[C@@H]3[C@H]2CCC(=O)N3c2ccccc2)o1  2.67%
28. Cc1cc(C)c2nc(CN3CC[C@@H](O)C3)cc(O)c2c1  0%
29. CC1CN(C(=O)CN(Cc2ccco2)C2CC2)CCO1 (stereo not drawn)  0%
30. Cc1nn(C)c(C)c1C1CCCN1C(=O)CCCn1cccn1 (stereo not drawn)  0%
31. CN(C)C(=O)N1C[C@@H]2CC[C@H](C1)N(Cc1ccc3nsnc3c1)C2  -1.39%
32. OCCC1CN(C2CCC2)CCN1C1CCCC1 (stereo not drawn)  -1.39%
33. CC(C)c1nccn1C1CCCN(C(=O)c2ccc3c(c2)OCO3)C1 (stereo not drawn)  -2.6%
34. Cc1cnn(C2CN(CC(O)c3ccc(F)cc3)C2)c1 (stereo not drawn)  -2.67%
35. O=C(c1cscn1)N1CCC[C@]2(C[C@H](OCC3CC3)CO2)C1  -2.67%
36. Cc1ccc(C(CNCc2ccncc2)N2CCOCC2)s1 (stereo not drawn)  -2.7%
37. CCCS(=O)(=O)c1ncc(CN2CCC(CO)CC2)n1CC1CCCO1 (stereo not drawn)  -6.94%
38. CC(C)NC(=O)N1CCN(CC2CC2)CC2(CC(=O)N(C)C2)C1 (stereo not drawn)  -10.8%
39. Cc1csc(C2CCCCN2C(=O)CN(C)C2CC2)n1 (stereo not drawn)  -13.9%
